# Measured values from PubChem BioAssay (NCATS).
# Values joined by “and” are separate entries in the source; they are usually repeats but may differ in a detail not shown here. Equal values may be shown once. Records with an inconclusive call do not appear. A call without a number means that no potency is given here. Values without a mark were called inactive. Active and inactive are the calls of the source. Calls come from the whole dose curve; as a rule, active = well fitted curve in the direction sought with a large enough effect; inconclusive = small, poorly fitted or top-dose-only effect, or another doubt; inactive = no such curve, though single readings can be large; an effect the other way counts as inactive or inconclusive.
# Key:
# MCC-13 = experiment: qHTS assay to identify novel small-molecules to repurpose for Merkel cell carcinoma treatment (AID 1296009); settings: MCC and control cell lines, CellTiter-Glo viability, 72 h; series mostly up to 46 µM; note: nearly all actives have a fitted effect of over 60% in size
# How it was run: (§1)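 After compound transfer in DMSO, plates were kept 72 hr at 37 degree celsius. Luminescent ATP signal from CellTiter-Glo served as viability measure, normalized against DMSO and no-cell controls.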
# MCC-26 = experiment: as above; settings: MCC and control cell lines, CellTiter-Glo viability, 72 h; series mostly up to 46 µM
# How it was run: as §1
# MKL-1 = experiment: as above; settings: MCC and control cell lines, CellTiter-Glo viability, 72 h; series mostly up to 46 µM
# How it was run: as §1
# MKL-2 = experiment: as above; settings: MCC and control cell lines, CellTiter-Glo viability, 72 h; series mostly up to 46 µM
# How it was run: as §1
# UISO = experiment: as above; settings: MCC and control cell lines, CellTiter-Glo viability, 72 h; series mostly up to 46 µM
# How it was run: as §1
# WaGa = experiment: as above; settings: MCC and control cell lines, CellTiter-Glo viability, 72 h; series mostly up to 46 µM
# How it was run: as §1
# C33A = experiment: Primary qHTS to identify gynecologic anti-cancer compounds using libraries of approved drugs and bioactive compounds (AID 1345084); settings: Gynecologic cancer cell panel viability, ATPlite luminescence, 48 h; series mostly up to 57.5 µM; note: nearly all actives have a fitted effect of over 55% in size
# How it was run: (§2)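 Five-concentration response, 48 h; readout is ATP-driven luciferase luminescence.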
# CAOV3 = experiment: as above; settings: Gynecologic cancer cell panel viability, ATPlite luminescence, 48 h; series mostly up to 57.5 µM
# How it was run: as §2
# Es-2 = experiment: as above; settings: Gynecologic cancer cell panel viability, ATPlite luminescence, 48 h; series mostly up to 57.5 µM
# How it was run: as §2
# HeLa = experiment: as above; settings: Gynecologic cancer cell panel viability, ATPlite luminescence, 48 h; series mostly up to 57.5 µM
# How it was run: as §2
# Hek293T = experiment: as above; settings: Gynecologic cancer cell panel viability, ATPlite luminescence, 48 h, control line for the selectivity index; series mostly up to 57.5 µM
# How it was run: as §2
# JEG-3 = experiment: as above; settings: Gynecologic cancer cell panel viability, ATPlite luminescence, 48 h; series mostly up to 57.5 µM
# How it was run: as §2
# OV90 = experiment: as above; settings: Gynecologic cancer cell panel viability, ATPlite luminescence, 48 h; series mostly up to 57.5 µM
# How it was run: as §2
# PA-1 = experiment: as above; settings: Gynecologic cancer cell panel viability, ATPlite luminescence, 48 h; series mostly up to 57.5 µM
# How it was run: as §2
# SKOV3 = experiment: as above; settings: Gynecologic cancer cell panel viability, ATPlite luminescence, 48 h; series mostly up to 57.5 µM
# How it was run: as §2
# Tov-21-G = experiment: as above; settings: Gynecologic cancer cell panel viability, ATPlite luminescence, 48 h; series mostly up to 57.5 µM
# How it was run: as §2
# Tov112D = experiment: as above; settings: Gynecologic cancer cell panel viability, ATPlite luminescence, 48 h; series mostly up to 57.5 µM
# How it was run: as §2
# [1] = Drug repurposing screens with cells derived from glioblastoma tumor samples (AID 1345199); settings: GBM patient neurospheres viability, ATP luminescence, 48 h; note: nearly all actives have a fitted effect of over 40% in size; note: potency is the fitted concentration of half-maximal effect
# How it was run: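 Four patient lines of CD133+ GBM neurospheres were screened at several concentrations; hits were retested in those lines plus three slower-growing GBM lines, using 48-hour treatment and ATP-based viability.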
# CASKI = experiment: Primary qHTS to identify gynecologic anti-cancer compounds using libraries of approved drugs and bioactive compounds (AID 1345084); settings: Gynecologic cancer cell panel viability, ATPlite luminescence, 48 h; series mostly up to 57.5 µM; note: nearly all actives have a fitted effect of over 55% in size
# How it was run: as §2
# [2] = at 45.9 µM (top of the series), tumour line B
# [3] = at 45.9 µM (top of the series), tumour line D
# [4] = at 46 µM (top of the series), tumour line A
# [5] = at 108 µM (top of the series), tumour line B
structure (smiles),measurement,setting,value
Cc1nc2ccccc2c(=O)n1-c1ccccc1Cl,Potency,MCC-13,inactive
same,Potency,MCC-26,inactive
same,Potency,MKL-1,inactive
same,Potency,MKL-2,inactive
same,Potency,UISO,inactive
same,Potency,WaGa,inactive
same,Potency,C33A,inactive
same,Potency,CAOV3,inactive
same,Potency,Es-2,inactive
same,Potency,HeLa,inactive
same,Potency,Hek293T,inactive
same,Potency,JEG-3,inactive
same,Potency,OV90,inactive
same,Potency,PA-1,inactive
same,Potency,SKOV3,inactive
same,Potency,Tov-21-G,inactive
same,Potency,Tov112D,inactive
same,"activity, negative = cell killing","[1]; at 91.6 µM (top of the series), tumour line B",-7.8%
same,"activity, negative = cell killing","[1]; at 91.6 µM (top of the series), tumour line D",-27.3%
same,Potency,[1]; tumour line A,39.8 µM (active)
CCOC(=O)c1ncn2c1CN(C)C(=O)c1c(I)cccc1-2,Potency,MCC-13,inactive
same,Potency,MCC-26,inactive
same,Potency,MKL-1,inactive
same,Potency,MKL-2,inactive
same,Potency,UISO,inactive
same,Potency,WaGa,inactive
same,Potency,C33A,inactive
same,Potency,CAOV3,inactive
same,Potency,CASKI,inactive
same,Potency,Es-2,inactive
same,Potency,HeLa,inactive
same,Potency,Hek293T,inactive
same,Potency,JEG-3,inactive
same,Potency,OV90,inactive
same,Potency,PA-1,inactive
same,Potency,Tov-21-G,inactive
same,Potency,Tov112D,inactive
NCc1cccnc1,Potency,MCC-13,inactive
same,Potency,MCC-26,inactive
same,Potency,MKL-1,inactive
same,Potency,MKL-2,inactive
same,Potency,UISO,inactive
same,Potency,WaGa,inactive
same,Potency,C33A,inactive
same,Potency,CAOV3,inactive
same,Potency,CASKI,inactive
same,Potency,Es-2,inactive
same,Potency,HeLa,inactive
same,Potency,Hek293T,inactive
same,Potency,JEG-3,inactive
same,Potency,OV90,inactive
same,Potency,PA-1,inactive
same,Potency,SKOV3,inactive
same,Potency,Tov-21-G,inactive
same,Potency,Tov112D,inactive
same,"activity, negative = cell killing",[1]; [2],-7.53%
same,"activity, negative = cell killing",[1]; [3],-1.09%
same,"activity, negative = cell killing",[1]; [4],-28.1%
COc1ccc(C(=O)N2CCCC2=O)cc1,Potency,MCC-13,inactive
same,Potency,MCC-26,inactive
same,Potency,MKL-1,inactive
same,Potency,MKL-2,inactive
same,Potency,UISO,inactive
same,Potency,WaGa,inactive
same,Potency,C33A,inactive
same,Potency,CAOV3,inactive
same,Potency,CASKI,inactive
same,Potency,Es-2,inactive
same,Potency,HeLa,inactive
same,Potency,Hek293T,inactive
same,Potency,JEG-3,inactive
same,Potency,OV90,inactive
same,Potency,PA-1,inactive
same,Potency,SKOV3,inactive
same,Potency,Tov-21-G,inactive
same,Potency,Tov112D,inactive
same,"activity, negative = cell killing",[1]; [2],-4.07%
same,"activity, negative = cell killing",[1]; [3],-13.6%
COc1ccc(CN2CCNCC2)c(OC)c1OC,Potency,MCC-13,inactive
same,Potency,MCC-26,inactive
same,Potency,MKL-1,inactive
same,Potency,MKL-2,inactive
same,Potency,UISO,inactive
same,Potency,WaGa,inactive
same,Potency,C33A,inactive
same,Potency,CASKI,inactive
same,Potency,Es-2,inactive
same,Potency,HeLa,inactive
same,Potency,Hek293T,inactive
same,Potency,JEG-3,inactive
same,Potency,OV90,inactive
same,Potency,PA-1,inactive
same,Potency,SKOV3,inactive
same,Potency,Tov-21-G,inactive
same,Potency,Tov112D,inactive
same,"activity, negative = cell killing","[1]; at 21.2 µM (top of the series), tumour line B",-2.66%
same,"activity, negative = cell killing","[1]; at 21.2 µM (top of the series), tumour line D",-1.27%
C[N+](C)(C)CCOC(=O)C(O)(c1ccccc1)c1ccccc1,Potency,MCC-13,inactive
same,Potency,MCC-26,inactive
same,Potency,MKL-1,inactive
same,Potency,MKL-2,inactive
same,Potency,UISO,inactive
same,Potency,WaGa,inactive
same,Potency,C33A,inactive
same,Potency,CAOV3,inactive
same,Potency,CASKI,inactive
same,Potency,Es-2,inactive
same,Potency,HeLa,inactive
same,Potency,Hek293T,inactive
same,Potency,JEG-3,inactive
same,Potency,OV90,inactive
same,Potency,PA-1,inactive
same,Potency,SKOV3,inactive
same,Potency,Tov-21-G,inactive
same,Potency,Tov112D,inactive
same,"activity, negative = cell killing",[1]; [2],-4.79%
same,"activity, negative = cell killing",[1]; [3],-23.3%
COc1cc(CC(C)N)cc2c1OCO2 (stereo not drawn),Potency,MCC-13,inactive
same,Potency,MCC-26,inactive
same,Potency,MKL-1,inactive
same,Potency,MKL-2,inactive
same,Potency,UISO,inactive
same,Potency,WaGa,inactive
same,Potency,C33A,inactive
same,Potency,CAOV3,inactive
same,Potency,CASKI,inactive
same,Potency,Es-2,inactive
same,Potency,HeLa,inactive
same,Potency,Hek293T,inactive
same,Potency,JEG-3,inactive
same,Potency,OV90,inactive
same,Potency,PA-1,inactive
same,Potency,Tov-21-G,inactive
same,Potency,Tov112D,inactive
same,"activity, negative = cell killing",[1]; [5],-12.8%
same,Potency,[1]; tumour line A,35.5 µM (active)
CN(C)CCc1c[nH]c2ccccc12,Potency,MCC-13,inactive
same,Potency,MCC-26,inactive
same,Potency,MKL-1,inactive
same,Potency,MKL-2,inactive
same,Potency,UISO,inactive
same,Potency,WaGa,inactive
same,Potency,C33A,inactive
same,Potency,CAOV3,inactive
same,Potency,CASKI,inactive
same,Potency,Es-2,inactive
same,Potency,HeLa,inactive
same,Potency,Hek293T,inactive
same,Potency,JEG-3,inactive
same,Potency,OV90,inactive
same,Potency,PA-1,inactive
same,Potency,SKOV3,inactive
same,Potency,Tov-21-G,inactive
same,Potency,Tov112D,inactive
same,"activity, negative = cell killing",[1]; [5],-3.73%
same,"activity, negative = cell killing","[1]; at 108 µM (top of the series), tumour line D",-2.02%
Cc1nnc2n1-c1sc(CCC(=O)N3CCOCC3)cc1C(c1ccccc1Cl)=NC2,Potency,MCC-13,inactive
same,Potency,MCC-26,inactive
same,Potency,MKL-1,inactive
same,Potency,MKL-2,inactive
same,Potency,UISO,inactive
same,Potency,WaGa,inactive
same,Potency,C33A,inactive
same,Potency,CAOV3,inactive
same,Potency,CASKI,inactive
same,Potency,Es-2,inactive
same,Potency,HeLa,inactive
same,Potency,Hek293T,inactive
same,Potency,JEG-3,inactive
same,Potency,OV90,inactive
same,Potency,PA-1,inactive
same,Potency,SKOV3,inactive
same,Potency,Tov-21-G,inactive
same,Potency,Tov112D,inactive
same,"activity, negative = cell killing",[1]; [2],-14.3% and -9.87%
same,"activity, negative = cell killing",[1]; [3],-19.2% and -29.4%
same,"activity, negative = cell killing",[1]; [4],-18.9%
CC(Cc1ccccc1)NCc1ccccc1Cl (stereo not drawn),Potency,MCC-13,inactive
same,Potency,MCC-26,inactive
same,Potency,MKL-1,inactive
same,Potency,MKL-2,inactive
same,Potency,UISO,inactive
same,Potency,WaGa,inactive
same,Potency,C33A,inactive
same,Potency,CAOV3,inactive
same,Potency,CASKI,inactive
same,Potency,Es-2,inactive
same,Potency,HeLa,inactive
same,Potency,Hek293T,inactive
same,Potency,JEG-3,inactive
same,Potency,OV90,inactive
same,Potency,PA-1,inactive
same,Potency,SKOV3,inactive
same,Potency,Tov-21-G,inactive
same,Potency,Tov112D,inactive
same,"activity, negative = cell killing",[1]; [2],-13.4%
same,"activity, negative = cell killing",[1]; [3],-38.9%
same,Potency,[1]; tumour line A,14.1 µM (active)
CCN(CC)C(C)C(=O)c1ccccc1 (stereo not drawn),Potency,MCC-13,inactive
same,Potency,MCC-26,inactive
same,Potency,MKL-1,inactive
same,Potency,MKL-2,inactive
same,Potency,UISO,inactive
same,Potency,WaGa,inactive
same,Potency,C33A,inactive
same,Potency,CAOV3,inactive
same,Potency,CASKI,inactive
same,Potency,Es-2,inactive
same,Potency,HeLa,inactive
same,Potency,Hek293T,inactive
same,Potency,JEG-3,inactive
same,Potency,OV90,inactive
same,Potency,PA-1,inactive
same,Potency,SKOV3,inactive
same,Potency,Tov-21-G,inactive
same,Potency,Tov112D,inactive
same,"activity, negative = cell killing",[1]; [2],-5.61%
same,"activity, negative = cell killing",[1]; [3],-24.9%
same,"activity, negative = cell killing",[1]; [4],-22.4%
C=CCN1CC[C@]23CCCC[C@H]2[C@H]1Cc1ccc(O)cc13,Potency,MCC-13,inactive
same,Potency,MCC-26,inactive
same,Potency,MKL-1,inactive
same,Potency,MKL-2,inactive
same,Potency,UISO,inactive
same,Potency,WaGa,inactive
same,Potency,C33A,inactive
same,Potency,CAOV3,inactive
same,Potency,CASKI,inactive
same,Potency,Es-2,inactive
same,Potency,HeLa,inactive
same,Potency,Hek293T,inactive
same,Potency,JEG-3,inactive
same,Potency,PA-1,inactive
same,Potency,SKOV3,inactive
same,Potency,Tov-21-G,inactive
same,Potency,Tov112D,inactive
same,"activity, negative = cell killing",[1]; [4],29%
same,Potency,[1]; tumour line B,35.5 µM (active)
